# Measurements reported in PubChem BioAssay AID1159580 (chemical genetic matrix, 2015).
# Among all 5,500 compounds or so, about 2,000 (36%) were called active. Inconclusive results (about 18%) are left out. Some of the results follow. Values without a mark were called inactive. No stated cut-off is given here; in the data, active means normalized growth mostly below about 0.91 (no sharp cut-off); inconclusive means no clear call, values can overlap the other calls; inactive means mostly above about 0.92.
# Assay: chemical genetic growth profiling, strain panel (AID 1159580);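 further: tested at 20 µM; growth read once vehicle control cultures reached saturation at 30 °C; 1 = growth at the plate median or of vehicle wells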
# Conditions: S. cerevisiae deletion strains, growth OD
# [1] = locus YAL040C, strain CLN3, stronger effect = lower value
# [2] = locus YER002W, strain NOP16, stronger effect = lower value
# [3] = locus YMR307W, strain GAS1, stronger effect = lower value
# [4] = locus YNL197C, strain WHI3, stronger effect = lower value
# [5] = locus YNL224C, strain SQS1, stronger effect = lower value
# [6] = locus YOR083W, strain WHI5 (second series), stronger effect = lower value
Structure (SMILES),normalized growth [1],normalized growth [2],"normalized growth (locus YMR263W, strain SAP30, stronger effect = lower value)",normalized growth [3],"normalized growth (locus YNL128W, strain TEP1, stronger effect = lower value)","normalized growth (locus YNL175C, strain NOP13, stronger effect = lower value)",normalized growth [4],normalized growth [5],normalized growth [6],"normalized growth (locus YPL055C, strain LGE1, stronger effect = lower value)","normalized growth (locus YAL013W, strain DEP1, stronger effect = lower value)","normalized growth (locus YCL061C, strain MRC1 (second series), stronger effect = lower value)","normalized growth (locus YDR150W, strain NUM1, stronger effect = lower value)","normalized growth (locus YDR363W, strain ESC2, stronger effect = lower value)","normalized growth (locus YJR075W, strain HOC1, stronger effect = lower value)","normalized growth (locus YNL322C, strain KRE1, stronger effect = lower value)","normalized growth (locus YPL241C, strain CIN2, stronger effect = lower value)"
NC[C@@H]1O[C@H](C23CC4CC(CC(C4)C2)C3)Cc2c1ccc(O)c2O,0.954,0.998,1,0.414 (active),0.995,1.03,1.03,1.09,1.01,0.599 (active),–,–,–,–,–,–,–
COc1ccc2c(c1)CCC1C2CC[C@@]2(C)C1CC[C@@H]2NCCCCCCN1C(=O)C=CC1=O (stereo partly drawn),0.444 (active),0.843 (active),–,0.93,–,–,1.07,0.256 (active),1.02,–,0.989,0.998,0.976,0.988,0.997,0.984,0.993
